Hits are enriched below; roughly 0.78% of the tested compounds scored in any of these assays.
RGS16-Gao HTS: modulates binding between human RGS16 and Galphao; O15492+P09471; bead-based flow cytometry RGS16-Galphao binding, fluorescence; actives lie on both sides; binding response (% of control), % at 10 µM; 220,000 compounds, 0.38% hits;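 further: Galphao activated by GDP with aluminum fluoride before binding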
Target sequence (O15492 whole entry, looked up): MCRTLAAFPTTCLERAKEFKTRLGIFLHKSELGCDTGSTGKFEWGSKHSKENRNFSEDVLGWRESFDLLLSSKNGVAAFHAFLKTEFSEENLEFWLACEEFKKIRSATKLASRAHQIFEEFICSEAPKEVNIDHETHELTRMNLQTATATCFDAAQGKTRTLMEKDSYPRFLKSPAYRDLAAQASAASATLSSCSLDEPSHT
Target sequence (P09471 whole entry, looked up): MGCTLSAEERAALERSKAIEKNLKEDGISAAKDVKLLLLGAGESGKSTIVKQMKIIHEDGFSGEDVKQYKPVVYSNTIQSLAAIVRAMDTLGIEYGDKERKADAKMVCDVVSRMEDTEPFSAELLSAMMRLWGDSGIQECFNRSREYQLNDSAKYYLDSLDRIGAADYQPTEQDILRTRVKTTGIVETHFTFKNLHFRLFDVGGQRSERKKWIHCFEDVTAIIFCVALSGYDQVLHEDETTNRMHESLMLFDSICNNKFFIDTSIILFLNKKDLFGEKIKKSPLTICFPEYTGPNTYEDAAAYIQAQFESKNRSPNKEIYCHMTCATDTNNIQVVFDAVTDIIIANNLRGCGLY
RGS8-Gao reg: human RGS8-Galphao interaction regulation; P09471; multiplexed bead flow cytometry, RGS8-Galphao binding; actives lie on both sides; response (percent of control binding), % at 10 µM; 220,000 compounds, 0.34% hits; in the data active means response below about 60% or above about 140%; inactive means in between;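 further: Galphao activated as the GDP aluminium fluoride complex binding bead-coupled RGS8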
Target sequence (P09471 whole entry, looked up): as above
RGS4-Gao reg: human RGS4-Galphao interaction regulation. Multiplexed bead flow cytometry, RGS4-Galphao binding; actives lie on both sides. binding response (% of control), % at 10 µM. 220,000 compounds, 0.33% hits. AID 1415; in the data active means binding response below about 49% or above about 150%; inactive means in between;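 further: fluorescent Galphao activated with aluminum fluoride binding bead-coupled RGS4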
RGS7-Gao reg: human RGS7-Galphao interaction regulation; P09471; Multiplexed bead flow cytometry, RGS7-Galphao binding; actives lie on both sides; binding response (% of control), % at 10 µM; 220,000 compounds, 0.35% hits; in the data active means binding response below about 49% or above about 150%; inconclusive means no clear call, values can overlap the other calls; inactive means in between;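 further: fluorescent Galphao held in activated GDP-AlF4 state binding bead-coupled RGS7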
RGS-Gao: RGS4-Galphao interaction regulator (human) | AID 1504 | RGS4–Galpha-o binding response, % at 10 µM | multiplexed bead flow cytometry, RGS–Galpha-o binding | shares compounds with RGS16-Gao HTS | 1,600 compounds, 99% hits;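 further: fluorescently labeled Galpha-o bound to GDP with aluminium fluoride binding biotinylated RGS beads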
Avidin counter: interferes with biotinylated probe binding to avidin beads. shares compounds with RGS16-Gao HTS. inhibition, % at 10 µM. streptavidin beads, fluorescein-biotin binding, flow cytometry. 1,700 tested, under 10 active;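 active means inhibition above 50%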;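 further: median green fluorescence of gated singlet beads compared with DMSO control wells; 0% = DMSO wells and 100% = complete loss of bead fluorescence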
RGS8-Gao confirm: confirmation of regulators of human RGS8-Galphao interaction | shares compounds with RGS16-Gao HTS | bead-based flow cytometry RGS8-Galphao binding, fluorescence; actives lie on both sides | binding response (% of control), % at 10 µM | 1,700 compounds, 3% hits | AID 1836; in the data active means binding response below about 72% or above about 130%; inactive means in between;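 further: Galphao activated as GDP AlF4 complex before binding bead RGS8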
RGS7-Gao single: confirmation of regulators of human RGS7-Galphao interaction; shares compounds with RGS16-Gao HTS; bead-based flow cytometry RGS7-Galphao binding; actives lie on both sides; response (percent of control binding), % at 10 µM; 1,700 compounds, 7.8% hits; in the data active means response below about 75% or above about 130%; inactive means in between;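 further: fluorescent Galphao activated with GDP and aluminum fluoride binding bead-coupled RGS7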
RGS16-Gao conf: RGS16-Galphao interaction regulation, single point confirmation; shares compounds with RGS16-Gao HTS; bead-based flow cytometry, RGS16-Galphao binding; actives lie on both sides; response (% of control binding), % at 10 µM; 1,700 compounds, 4% hits; in the data active means response below about 74% or above about 130%; inactive means in between;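 further: Galphao activated as the GDP aluminium fluoride complex binding bead-coupled RGS16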
RGS4-Gao confirm: RGS4-Galphao interaction regulation, single point confirmation | RGS4-Galphao binding, multiplexed bead flow cytometry; actives lie on both sides | 1,700 compounds, 4% hits | binding response (% of control), % at 10 µM | shares compounds with RGS16-Gao HTS; in the data active means binding response below about 74% or above about 130%; inactive means in between
RGS19-Gao conf: RGS19-Galphao interaction regulation, single point confirmation; shares compounds with RGS16-Gao HTS; bead-based flow cytometry RGS19-Galphao binding; actives lie on both sides; response (percent of control binding), % at 10 µM; 1,700 compounds, 5% hits; AID 1841; in the data active means response below about 50% or above about 160%; inactive means in between;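 further: 100% = no compound control and 0% = blank background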
The depositor's hits bear a star; ? = inconclusive; . = not tested or not shown; [ ] = dose if it differs, or a comment. Unless noted, how the calls were made is not given here.

SMILES	RGS16-Gao HTS	RGS8-Gao reg	RGS4-Gao reg	RGS7-Gao reg	others
O=c1c2ccccc2c(-c2ccc(O)cc2)nn1-c1cccc(C(F)(F)F)c1	98	101	103	98
COc1ccc(Cc2noc(CN(C)CCN3CCc4ccccc4C3)n2)cc1OC	105	105	106	105
O=[N+]([O-])c1ccc(/C=N/n2c(COc3ccccc3)n[nH]c2=S)cc1	103	103	102	104
COc1ccc(C(CC(=O)Nc2ccccc2OC)n2cccc2)cc1 (stereo not drawn)	15*	75	93	88	RGS-Gao=93*;Avidin counter=-2;RGS8-Gao confirm=102;RGS7-Gao single=102;RGS16-Gao conf=103;RGS4-Gao confirm=103;RGS19-Gao conf=102
Cc1oc2c(O)c(O)ccc2c(=O)c1-c1cnn(-c2ccccc2)c1	35	67	43*	46*
COc1ccccc1-n1cnc2cc(NCc3ccco3)ccc21	100	100	100	99
CC1CC(=O)C(C2c3ccccc3CCN2C(=O)CCl)C(=O)C1 (stereo not drawn)	100	100	99	106
C[C@H](NC(=O)c1nc[nH]c1C(=O)NCc1ccccc1)C(=O)OC(C)(C)C	34	42*	39*	26*	Avidin counter=0;RGS8-Gao confirm=103;RGS7-Gao single=96;RGS16-Gao conf=99;RGS4-Gao confirm=96;RGS19-Gao conf=99
O=C(NCc1ccc2c(c1)OCO2)c1ccc(COc2cccc(Cl)c2)o1	102	101	100	101
CCN(C(=O)Nc1ccccc1OC)c1c(N)n(Cc2ccccc2)c(=O)[nH]c1=O	101	102	100	104
CCOc1cccc(C(=O)Nc2cccc(-c3nnc(-c4ccccc4)o3)c2)c1	93	95	93	89
CC(=O)CC1=NC(C)(C)Cc2ccccc21	16*	18*	29*	24*	Avidin counter=-2;RGS8-Gao confirm=102;RGS7-Gao single=109;RGS16-Gao conf=104;RGS4-Gao confirm=104;RGS19-Gao conf=100
COc1cc(C)ccc1OCCOCCOc1ccccc1[N+](=O)[O-]	87	96	91	95
CCOc1ccc(C(=O)/C=C/c2ccc(SC)cc2)cc1	104	100	100	100
CC(=O)c1cccc(NC(=O)NCc2cccnc2)c1	.	.	.	.	Avidin counter=-1;RGS8-Gao confirm=100;RGS7-Gao single=98;RGS16-Gao conf=98;RGS4-Gao confirm=99;RGS19-Gao conf=96
CCN1CCN(C(c2ccccc2)c2nnnn2Cc2ccccc2)CC1 (stereo not drawn)	103	105	103	100
COc1ccc(-n2c3c(cc(C(=O)NNc4ccccc4)c2=O)C(=O)CC(C)(C)C3)cc1	43	59*	47*	47*	Avidin counter=-3;RGS8-Gao confirm=95;RGS7-Gao single=87;RGS16-Gao conf=93;RGS4-Gao confirm=90;RGS19-Gao conf=69
Cc1ccccc1OCC(=O)Nc1nnc(-c2ccncc2)s1	105	102	107	?
CN(Cc1ccccc1)c1cc(Cl)nc(N)n1	102	100	101	?
O=[N+]([O-])c1ccccc1/C=C/C=N/n1c(-c2ccccc2)n[nH]c1=S	106	104	101	101
Cc1cc(S(=O)(=O)Nc2cc(C)c(O)c(C)c2)c(C)s1	.	.	.	.	Avidin counter=2;RGS8-Gao confirm=99;RGS7-Gao single=94;RGS16-Gao conf=96;RGS4-Gao confirm=100;RGS19-Gao conf=73
O=C(CCN1CCOCC1)NNC(=O)/C(=C/c1ccccc1)NC(=O)c1ccccc1	64	86	43*	54	Avidin counter=1;RGS8-Gao confirm=111;RGS7-Gao single=101;RGS16-Gao conf=112;RGS4-Gao confirm=102;RGS19-Gao conf=101
C/C(=N/NC(=O)c1cc(O)c(O)c(O)c1)c1ccc([N+](=O)[O-])cc1	-2.4*	8.8*	21*	6.2*	Avidin counter=0;RGS8-Gao confirm=82;RGS7-Gao single=76;RGS16-Gao conf=83;RGS4-Gao confirm=90;RGS19-Gao conf=83
CC(C)C(=O)NC(NC1CCS(=O)(=O)C1)C(Cl)(Cl)Cl (stereo not drawn)	107	110	100	113
COc1ccc(S(=O)(=O)N2CCC(N3CCCCC3)CC2)cc1	98	103	98	101
SMILES	RGS16-Gao HTS	RGS8-Gao reg	RGS4-Gao reg	RGS7-Gao reg	others
OC(CN1CCN(c2ccccc2)CC1)c1c[nH]c2ccccc12 (stereo not drawn)	111	98	100	95
CCOc1ccc(/C=C/C(=O)c2ccccc2)cc1	-3.6*	23*	-8.9*	?	Avidin counter=-3;RGS8-Gao confirm=99;RGS7-Gao single=88;RGS16-Gao conf=94;RGS4-Gao confirm=95;RGS19-Gao conf=74
CC(C)COc1ccc2[nH]c3c(c2c1)CCCC3=O	336*[activator]	121	118	103	RGS-Gao=118*;Avidin counter=0;RGS8-Gao confirm=105;RGS7-Gao single=105;RGS16-Gao conf=103;RGS4-Gao confirm=101;RGS19-Gao conf=97
O=C(O)c1ccccc1N=Cc1c(O)n(-c2nccs2)c(=O)c2ccccc12	98	100	99	?
COc1ccccc1CNC(=O)CN(c1cccc([N+](=O)[O-])c1)S(C)(=O)=O	101	102	100	?
O=C(Nc1ccon1)C12CC3CC(C1)CC(n1cnc([N+](=O)[O-])n1)(C3)C2	103	106	105	?
COc1ccc(C)cc1NC(=O)Nc1ccccc1	98	101	104	104
CCOC(=O)/C(C#N)=C/Nc1ccsc1C(=O)OC	88	92	85	?
CCCn1c(SCC(=O)Nc2cccc(Cl)c2Cl)n[nH]c1=O	111	103	106	103
Cc1cc(C)c2ccc(=S)[nH]c2n1	102	101	101	102
O=C(CO/N=C/c1ccccc1O)N1CCc2ccccc21	191*[activator]	122	114	115	RGS-Gao=114*;Avidin counter=-1;RGS8-Gao confirm=99;RGS7-Gao single=95;RGS16-Gao conf=95;RGS4-Gao confirm=98;RGS19-Gao conf=102
COc1cccc(NC(=O)CSc2nnc(CN3CCOCC3)n2C)c1	6.3*	17*	31*	22*	Avidin counter=1;RGS8-Gao confirm=103;RGS7-Gao single=102;RGS16-Gao conf=103;RGS4-Gao confirm=102;RGS19-Gao conf=100
CCCC(C(=O)c1ccccc1)n1cncn1 (stereo not drawn)	-9.0*	81	70	78	RGS-Gao=70*;Avidin counter=-1;RGS8-Gao confirm=101;RGS7-Gao single=101;RGS16-Gao conf=102;RGS4-Gao confirm=102;RGS19-Gao conf=101
CC(=O)c1c(C)[nH]c(C(=O)OCc2c(F)cccc2Cl)c1C	103	103	101	102
COc1ccc(Cl)cc1NC(=O)CN(C1CCCCC1)S(C)(=O)=O	97	100	97	100
Cc1cnc(-c2nnc(N(C)C(=O)C3CCCO3)s2)cn1 (stereo not drawn)	-47*	69	56	57	RGS-Gao=56*;Avidin counter=2;RGS8-Gao confirm=98;RGS7-Gao single=96;RGS16-Gao conf=95;RGS4-Gao confirm=97;RGS19-Gao conf=101
Cn1c(SCC(=O)NCCN2C(=O)CSC2=O)nnc1-c1ccccc1	130	107	124	213*[activator]	RGS-Gao=124*;Avidin counter=-1;RGS8-Gao confirm=103;RGS7-Gao single=105;RGS16-Gao conf=103;RGS4-Gao confirm=104;RGS19-Gao conf=103
